Hits are enriched below; roughly 2.4% of the tested compounds scored in any of these assays.
Mcl1-Bid inh: Mcl-1/Bid binding inhibitors, primary screen, biochemical, TR-FRET, 1536-well | Induced myeloid leukemia cell differentiation protein Mcl-1 (Homo sapiens), Q07820 | inhibition, % at 21.7 µM | TR-FRET Mcl-1/Bid-Dy647 peptide binding | 220,000 tested, 0.97% active | AID 1021, 2008;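 active = compounds that cut the binding signal by more than half at the single screening dose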;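 also: His-tagged Mcl-1 with europium anti-His antibody binding Bid BH3 peptide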
Target sequence (Q07820 whole entry, looked up): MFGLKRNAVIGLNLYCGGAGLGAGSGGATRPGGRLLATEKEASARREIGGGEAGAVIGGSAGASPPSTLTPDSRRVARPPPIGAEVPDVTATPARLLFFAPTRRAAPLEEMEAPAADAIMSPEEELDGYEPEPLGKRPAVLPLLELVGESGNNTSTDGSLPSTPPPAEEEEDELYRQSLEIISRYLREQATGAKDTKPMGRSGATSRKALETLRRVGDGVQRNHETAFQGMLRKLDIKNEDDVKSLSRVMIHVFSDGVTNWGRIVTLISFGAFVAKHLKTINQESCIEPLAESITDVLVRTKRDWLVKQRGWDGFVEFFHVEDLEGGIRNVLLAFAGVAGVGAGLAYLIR
TNF necrop inh: inhibitors of TNF-alpha triggered necroptosis, primary screen, cell-based, Jurkat FADD-/-, single concentration | Jurkat FADD-/- TNF necroptosis rescue, ATP luminescence, 24 h; 0 = TNF only, 100 = no-TNF cells | activation (protection from cell death), % at 10 µM | 220,000 tested, 0.068% active;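 active = activation, meaning protection from cell death, of at least 50% relative to plate controls; inactive = activation below 50%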;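 also: necroptosis triggered by 40 ng/mL TNF-alpha added together with compound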
zVAD death inh: inhibitors of zVAD-triggered necroptosis, primary screen, L929 cells. L929 zVAD necroptosis rescue, ATP luminescence, 24 h; with zVAD 60 µM. viability rescue, % at 10 µM. 220,000 tested, 0.38% active. AID 1377, 2008;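 active = activation, scaled between plate controls, above about 75%, limit read from the data; inactive = activation under that limit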
MCL1-BIM inh: inhibitors of MCL1 binding to BIM-BH3, primary screen, biochemical, fluorescence polarization; Induced myeloid leukemia cell differentiation protein Mcl-1 (Homo sapiens), Q07820; GST-MCL1 / FITC-Bim-BH3 fluorescence polarization; inhibition, % at 10.9 µM; 320,000 tested, 0.68% active; AID 2057, 2009;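 active = inhibition above the mean inhibition of all tested compounds plus 3 SD, set per campaign, cut at about 40% in these data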;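 also: higher means more loss of mP so more displacement of Bim peptide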
Mcl-1 Bim block: inhibitors of Bim peptide binding to Mcl-1, primary screen, biochemical, bead-based flow cytometry, multiplex | Induced myeloid leukemia cell differentiation protein Mcl-1 (Homo sapiens), Q07820 | Bim peptide-Mcl-1 binding | inhibition, % at 10 µM | 190,000 tested, 0.1% active | AID 1009, 2008; in the data active = inhibition above about 40%
Mcl1-Noxa inh: Mcl-1/Noxa binding inhibitors, primary screen, biochemical, TR-FRET, 1536-well | Induced myeloid leukemia cell differentiation protein Mcl-1 (Homo sapiens), Q07820 | TR-FRET Mcl-1/Noxa peptide binding, 2 h | inhibition, % at 21.7 µM | 220,000 tested, 1.5% active | AID 1022, 2008;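 active = compounds that cut the protein-peptide binding signal by more than 50% relative to plate controls in a single-dose test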;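 also: His-tagged Mcl-1 with rhodamine Noxa BH3 peptide and terbium anti-His antibody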
Hits are given with their value; . = inactive; / = no result shown; ! = not confirmed by another sample.

SMILES	Mcl1-Bid inh	TNF necrop inh	zVAD death inh	MCL1-BIM inh	Mcl-1 Bim block	Mcl1-Noxa inh
Cc1ccc(S(=O)(=O)N2CCCN(C(=O)c3ccc(-n4cccn4)cc3)CC2)cc1	/	/	/	.	/	/
CCc1ccc(Nc2n[n+](C)c(-c3ccncc3)s2)cc1	/	/	/	.	/	/
CC(=O)N=c1c(C#N)cc2c(=O)n3cccc(C)c3nc2n1CCCOC(C)C	.	.	.	.	/	.
COc1ccc2nc(NNC(=O)c3cc(=O)c4ccccc4o3)sc2c1	.	.	.	.	.	71.8
Cc1cnc(C(=O)Nc2ccc(C(=O)N3CCCCC3)cc2)cn1	.	.	.	.	.	56
O=C1NC2(CCCCCC2)C(=O)N1Cc1ccccc1	/	/	/	.	/	/
CC(=O)SC(C[N+](=O)[O-])c1cn(C(C)=O)c2ccccc12 (stereo not drawn)	.	.	.	.	.	59
O=C1NC(=S)S/C1=C\c1ccc(SCc2ccccc2)o1	.	.	.	.	.	81
Cc1cc(C)nc(NCC(O)COc2ccccc2C)n1 (stereo not drawn)	101	.	.	.	.	.
O=C(CCN1CCCCC1c1cccnc1)NCc1ccccc1 (stereo not drawn)	.	.	.	.	.	.
CC(C)Oc1ccc2c(=O)c(-c3ccccc3)coc2c1	64!	.	.	.	.	.
Cc1cccc(OCc2nc(C#N)c(NCc3ccc4c(c3)OCO4)o2)c1	82.9	.	.	.	.	.
O=C(CN1CCN(C(=O)CNC(=O)c2ccc3c(c2)OCO3)CC1)Nc1ccc(F)cc1	/	/	/	.	/	/
O=C1/C(=C/C=C/c2ccco2)SC(=S)N1c1ccc(O)cc1	.	.	.	.	/	102.1
Cc1ccc(NC(=O)CC2OC(=O)c3ccccc32)cc1S(=O)(=O)N1CCOCC1 (stereo not drawn)	/	/	/	.	/	/
CN(CC(=O)Nc1ccccc1Cl)C(=O)C1CSC2(C)CCC(=O)N12 (stereo not drawn)	/	/	/	.	/	/
Cc1cc(NC(=O)c2ccc(S(=O)(=O)N(C)CC3CCCO3)cc2)no1 (stereo not drawn)	.	.	.	.	.	.
O=C(O)CCCC(=O)Nc1cccc(C(=O)Nc2ccccc2C(=O)O)c1	82	.	.	.	.	.
Cc1cc(NC(=O)COC(=O)C2COc3ccccc3O2)no1 (stereo not drawn)	.	.	.	.	.	.
Cc1noc(NS(=O)(=O)c2ccc(NC(=O)CSc3nc4ccccc4s3)cc2)c1C	.	.	.	.	.	64
COc1ccc(-c2ccnc3nc(-n4cccc4)nn23)cc1	.	.	.	.	.	51
O=C(N=Nc1c(O)[nH]c2ccccc12)c1cccs1	.	.	.	.	.	.
Nc1nc(N)c2cc(Sc3ccc4ccccc4c3)ccc2n1	.	.	.	.	/	84
O=C(O)Cn1cnc2c(=S)nc[nH]c21	99	.	.	.	/	.
CC(Oc1ccc(Cl)cc1Cl)C(=O)OCC(=O)c1c(N)n(C)c(=O)n(C)c1=O (stereo not drawn)	/	/	/	.	/	/
SMILES	Mcl1-Bid inh	TNF necrop inh	zVAD death inh	MCL1-BIM inh	Mcl-1 Bim block	Mcl1-Noxa inh
CC(OC(=O)c1ccc2c(=O)n3c(nc2c1)CCCCC3)C(=O)Nc1ccc(F)cc1Cl (stereo not drawn)	64	.	.	.	.	.
CCN(c1ccc(F)cc1)S(=O)(=O)c1ccc2[nH]cc(C(=O)NCCCN3CCOCC3)c(=O)c2c1	.	.	.	.	.	.
O=C(CCC1N=C2c3ccccc3N=C(SCC(=O)NCC3CCCO3)N2C1=O)NCc1ccc(F)cc1 (stereo not drawn)	/	/	/	.	/	/
C=CC(=O)NCC1OCCc2ccccc21 (stereo not drawn)	.	.	.	.	.	.
COC(=O)CCC(=O)OC1(C)C(=O)C2=CN(C(CO)CO)C(c3ccc(OC)cc3)=CC2=C(Br)C1=O (stereo not drawn)	.	.	.	40	/	.
COc1cc(/C=N/NC(=O)c2ccc(Cn3cc([N+](=O)[O-])cn3)o2)cc(Br)c1O	.	.	.	.	.	56
COc1ccc(OC)c(-n2c(=S)[nH]c3cc(C(=O)N4CCN(c5ccccc5)CC4)ccc3c2=O)c1	.	.	.	.	48	.
O=Cc1c(Sc2ccccc2)nc2ccccn2c1=O	.	.	.	.	.	.
N#Cc1ccccc1S(=O)(=O)N1CCN(CC(=O)Nc2ccccc2C(=O)NC2CC2)CC1	/	/	/	.	/	/
CNC(=O)COC(=O)c1ccccc1C(=O)c1ccc(Cl)c([N+](=O)[O-])c1	.	.	.	/	.	.
CCNC(=S)N1CCC(C(=O)c2ccc3c(c2)OCCO3)CC1	.	.	.	.	.	.
COc1cc(/C=N/NC(=O)c2ccccc2)ccc1O	.	.	.	.	.	.
CCOc1ccc2nc(NC(=O)CCn3cccc3)sc2c1	.	.	85.1	.	.	.
Cn1c2ccccc2c(=O)c2c(=O)n(C3CCCCCC3)c(C3CCCCC3)nc21	88.8	.	.	/	.	.
Cc1ccc(-n2nnnc2SCC(=O)Nc2sc(C)c(C)c2C#N)cc1C	.	.	.	.	.	.
O=[N+]([O-])c1ccc(Cl)c(/C=N/n2c(-c3cccnc3)n[nH]c2=S)c1	.	.	.	.	.	58
O=C(CCNS(=O)(=O)c1ccc(OC(F)(F)F)cc1)NCCc1c[nH]c2ccccc12	/	/	/	.	/	/
CCOc1cc(C)c(S(=O)(=O)NCCCn2ccnc2)cc1C	/	/	/	.	/	/
N=C1/C(=C\c2ccc(-c3cccc(Cl)c3)o2)C(=O)N=C2SC=C(c3ccccc3)N12	.	.	.	.	.	51.4
CC1=NN(c2ccc(C)cc2)C(=O)/C1=C\c1ccc(Br)s1	.	.	.	.	92	.
Cc1cc(C)n2nc(C(=O)Nc3ccc4c(c3)OCO4)nc2n1	.	.	.	.	.	54
COc1ccc(NC(=O)c2ccc(OC(=S)N(C)c3ccc(OC)cc3)cc2)cc1	.	68	.	.	.	.
Cc1cccc(C(=O)NC(=S)NNC(=O)c2cccs2)c1	.	.	.	.	.	.
CC(=O)Cc1cc(O)c2ccccc2c1OC(=O)c1ccc(Br)cc1	96.2	.	.	.	/	.

Compound activity: PubChem, several laboratories
